NSD2 inh = blocks human NSD2 histone methyltransferase activity | O96028 | NSD2-SET H3K36me1 DELFIA fluorescence, biochemical | inhibition, % at 12.5 µM | actives 0.07% (n = 44,000) | AID 624260; in the data active = inhibition above about 54%, passing the limit was not always enough;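 also: inhibitors reduce the monomethyl H3K36 fluorescence signal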
Target sequence (O96028 whole entry, looked up): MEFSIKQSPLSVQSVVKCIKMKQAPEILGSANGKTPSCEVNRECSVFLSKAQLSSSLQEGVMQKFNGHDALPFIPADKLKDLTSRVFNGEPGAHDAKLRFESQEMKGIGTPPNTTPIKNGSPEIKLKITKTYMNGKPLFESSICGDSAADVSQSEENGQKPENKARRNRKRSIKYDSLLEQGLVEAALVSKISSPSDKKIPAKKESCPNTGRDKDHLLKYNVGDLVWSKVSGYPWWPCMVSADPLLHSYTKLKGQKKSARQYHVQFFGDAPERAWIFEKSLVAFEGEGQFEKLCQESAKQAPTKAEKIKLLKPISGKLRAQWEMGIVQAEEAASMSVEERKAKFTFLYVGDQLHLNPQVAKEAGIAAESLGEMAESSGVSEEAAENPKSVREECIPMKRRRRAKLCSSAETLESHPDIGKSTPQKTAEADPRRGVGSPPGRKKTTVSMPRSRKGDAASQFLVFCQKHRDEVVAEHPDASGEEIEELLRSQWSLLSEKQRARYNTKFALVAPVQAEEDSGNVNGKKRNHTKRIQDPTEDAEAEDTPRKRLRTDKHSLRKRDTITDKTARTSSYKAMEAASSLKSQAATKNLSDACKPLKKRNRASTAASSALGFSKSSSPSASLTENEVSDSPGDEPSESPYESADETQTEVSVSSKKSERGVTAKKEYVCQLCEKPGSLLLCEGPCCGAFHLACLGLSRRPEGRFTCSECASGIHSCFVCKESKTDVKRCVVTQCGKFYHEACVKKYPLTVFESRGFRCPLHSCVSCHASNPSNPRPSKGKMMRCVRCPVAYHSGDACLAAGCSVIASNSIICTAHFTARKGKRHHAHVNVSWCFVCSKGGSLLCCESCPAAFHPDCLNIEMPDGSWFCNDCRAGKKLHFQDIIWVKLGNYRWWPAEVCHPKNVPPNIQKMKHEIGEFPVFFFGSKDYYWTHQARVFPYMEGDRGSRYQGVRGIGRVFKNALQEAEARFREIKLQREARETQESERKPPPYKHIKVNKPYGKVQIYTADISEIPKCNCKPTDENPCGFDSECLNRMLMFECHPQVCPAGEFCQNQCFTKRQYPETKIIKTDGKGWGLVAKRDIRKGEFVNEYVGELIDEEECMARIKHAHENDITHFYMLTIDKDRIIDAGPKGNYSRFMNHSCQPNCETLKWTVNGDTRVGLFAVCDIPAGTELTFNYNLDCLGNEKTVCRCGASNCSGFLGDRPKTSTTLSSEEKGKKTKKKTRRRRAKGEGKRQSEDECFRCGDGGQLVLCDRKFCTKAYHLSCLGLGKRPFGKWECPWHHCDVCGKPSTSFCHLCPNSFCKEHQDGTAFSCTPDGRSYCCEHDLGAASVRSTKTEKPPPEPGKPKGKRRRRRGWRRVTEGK
Numbers without * were called inactive. Many of the other results were omitted from the sample, so hits are more common in it than they were.

SMILES	NSD2 inh
C[C@@H]1O[C@@H](O[C@@H]2[C@@H](O)[C@H](OC(=O)[C@]34CCC(C)(C)CC3C3=CCC5[C@@]6(C)CC[C@H](OC7OC(CO)C(OC8OCC(O)C(O)C8O)C(O)C7O)C(C)(C)C6CC[C@@]5(C)[C@]3(C)CC4O)O[C@H]2CO)[C@H](O)[C@H](O)[C@H]1O[C@H]1OC[C@](O)(CO)[C@H]1O (stereo not given in full)	-3
COC(=O)C1=CO[C@@H](O[C@@H]2O[C@H](CO)[C@@H](O)[C@H](O)[C@H]2O)[C@@H]2[C@@H](C)[C@@H](O)[C@@H](OC(=O)/C=C/c3ccc(O)c(O)c3)[C@H]12	4
COc1cc(Cc2nnc(C(=O)NC(C)C)o2)cc(OC)c1OC	-1
COc1c(OC2OC(CO)C(O)C(O)C2O)cc(O)c2c1OC(c1ccccc1)CC2=O (stereo not given)	36
COc1cc(C2Oc3c(OC)cc(CCCO)cc3C2CO)ccc1O[C@H]1O[C@H](C)[C@@H](O)[C@H](O)[C@@H]1O (stereo not given in full)	59*
O=C1C(Cl)=C(NCCN2CCOCC2)C(=O)c2ncccc21	90*
OC[C@H]1O[C@@H](Oc2ccc3c(c2)OC[C@H]2c4cc5c(cc4O[C@@H]32)OCO5)[C@H](O)[C@@H](O)[C@@H]1O	68*
O=C1c2ccccc2C(=O)N1[C@@H]1CCN(Cc2cccc(OCCO)c2)C1	-3
C/C(=C/CCC(CO)C1CCC2(C)C3CCC4C(C)(C)C(OC5OC(CO)C(O)C(O)C5O)CCC45CC35CCC12C)COC1OC(COC2OC(CO)C(O)C(O)C2O)C(O)C(O)C1O (stereo not given)	2
CC(=O)O[C@@H]1[C@H](c2ccc(=O)oc2)C2[C@H](C)C[C@H]3[C@@H](CC[C@@H]4C[C@@H](O)CC[C@@]43C)[C@]23O[C@H]13 (stereo not given in full)	-9
O=C(CCc1ccc(O)cc1)CC(CCc1ccc(O)cc1)O[C@@H]1O[C@H](CO)[C@@H](O)[C@H](O)[C@H]1O (stereo not given in full)	18
CC(/C=C/C(=O)NO)=C\c1ccccc1OCc1cn(-c2cccc(C(=O)N3CCN(c4ccccc4)CC3)c2)nn1	3
C[C@@H]1O[C@@H](O[C@@H]2[C@@H](O)[C@H](Oc3c(-c4ccc(O)cc4)oc4cc(O)cc(O)c4c3=O)O[C@H](CO)[C@H]2O)[C@H](O)[C@H](O)[C@H]1O	37
CC12CC(c3ccoc3)OC(=O)C1CCC1(C)C2C2OC(=O)C1(O)C1OC21 (stereo not given)	2
C[C@@H]1O[C@@H](Oc2cc(O)c3c(=O)c(O[C@@H]4O[C@@H](C)[C@H](O)[C@@H](O[C@@H]5OC[C@@H](O)[C@H](O)[C@H]5O)[C@H]4O[C@@H]4O[C@H](CO)[C@@H](O)[C@H](O)[C@H]4O)c(-c4ccc(O)c(O)c4)oc3c2)[C@H](O)[C@H](O)[C@H]1O	6
C[C@H]1CN([C@@H](C)CO)C(=O)c2cc(NC(=O)CCCCCC(=O)Nc3ccccc3N)ccc2O[C@H]1CN(C)C(=O)NC1CCCCC1	0
COCCOC(=O)N1C(=O)[C@@]2(c3cc(C#Cc4ccc(OC)cc4)ccc31)[C@H](C(=O)N1CCCCCCC1)[C@H]1C(=O)O[C@H](c3ccccc3)[C@H](c3ccccc3)N1[C@@H]2c1ccc(O)cc1	4
COc1cc([C@H]2OC[C@H]3[C@@H]2CO[C@@H]3c2ccc(O)c(OC)c2)ccc1O	11
O=C(CCCCC(=O)N/N=C/c1ccccc1Br)NO	1
O=C(NO)c1cccc(C(=O)N/N=C/c2cccc(O)c2O)c1	16
CC1(C)CC[C@]2(C(=O)O[C@@H]3O[C@H](CO)[C@@H](O)[C@H](O)[C@H]3O)CC[C@]3(C)C(=CCC4[C@@]5(C)C[C@@H](O)[C@H](O)C(C)(C)C5CC[C@]43C)C2[C@@H]1O (stereo not given in full)	26
Clc1cc(Cl)c2nc(Oc3cccc(N4CCOCC4)c3)sc2c1	10
CCC(C)C(=O)c1c(O)cc2c(c1O)CC(CC=C(C)C)C(C)(C)O2 (stereo not given)	0
O=C(CCCCC(=O)N/N=C/c1cccc(B(O)O)c1)NO	-2
Cc1ccc(NCc2ccc(C(=O)Nc3ccccc3[N+](=O)[O-])cc2)cc1C	-7
SMILES	NSD2 inh
COc1cc(O[C@@H]2O[C@H](CO)[C@@H](O)[C@H](O)[C@H]2O)cc(OC)c1OC	-1
Cc1cc(=O)c2c(O)c3c(cc2o1)OC(C(C)(C)OC1OC(CO)C(O)C(O)C1O)C3 (stereo not given)	1
COc1ccc(C2Oc3c(OC)cc(CCCO)cc3C2CO)cc1OC1OC(CO)C(O)C(O)C1O (stereo not given)	11
O=c1c(O[C@@H]2OC[C@H](O)[C@H](O)[C@H]2O)c(-c2ccc(O)cc2)oc2cc(O)cc(O)c12	72*
COC(=O)C1=CO[C@@H](O[C@@H]2O[C@H](CO)[C@@H](O)[C@H](O)[C@H]2O)[C@H]2[C@@H]1[C@H](OC(C)=O)C[C@]2(C)O	2
O=C(O)CCCC[C@@H]1SC[C@@H]2NC(=O)N[C@@H]21	105*
O=C(NO)c1ccc(C(=O)N/N=C/c2ccc(O)c(F)c2)cc1	-5
C=CCOC(=O)[C@H]1[C@@H]2C(=O)O[C@@H](c3ccccc3)[C@@H](c3ccccc3)N2[C@@H](c2ccc(OCCOC(=O)[C@@H]3C[C@@H]4C(=O)NCC(=O)N4[C@@H]3c3ccc(O)cc3)cc2)[C@]12C(=O)Nc1ccccc12	1
Cc1nn(C)c(C)c1/C=C/C(=O)C(C)(C)C	0
O=C(CCCCCCC(=O)Nc1ccccc1O)N/N=C/c1nccs1	6
CC1CC[C@@]2(OC1)O[C@H]1CC3C4CC=C5C[C@@H](O[C@@H]6O[C@H](CO)[C@@H](O[C@@H]7O[C@@H](C)[C@H](O)[C@@H](O)[C@H]7O)[C@H](O)[C@H]6O[C@@H]6O[C@@H](C)[C@H](O)[C@@H](O)[C@H]6O)CC[C@]5(C)C4CC[C@]3(C)[C@@]1(O)[C@@H]2C (stereo not given in full)	-2
COC(=O)C1=COC(OC2OC(CO)C(O)C(O)C2O)C2C1C(O)CC2(C)OC(C)=O (stereo not given)	6
CCOc1cccc(/C=N/NC(=O)c2cccc(C(=O)NO)c2)c1OCC	1
COc1cc2c(cc1O)C(C1CC1)N(C)CC2 (stereo not given)	0
O=C(NO)c1cccc(C(=O)N/N=C/c2cc(Br)cs2)c1	-3
O=C(NO)c1cccc(C(=O)N/N=C/c2ccc(O)c3ccccc23)c1	-1
CO[C@@H]1C=C[C@@]23c4cc5c(cc4CN(CC2O)[C@H]3C1)OCO5 (stereo not given in full)	-3
O=C(N/N=C/c1ccc(O)c(O)c1O)c1ccccc1O	7
O=C(CCCCC(=O)N/N=C/c1ccccc1)NO	-3
O=C(CCCCCC(=O)Nc1ccccc1O)N/N=C/c1ccc([N+](=O)[O-])c(O)c1	7
C/C(=N\n1c(-c2ccccc2)n[nH]c1=O)c1ccccc1	0
O=C(CCCCCCC(=O)Nc1ccccc1O)N/N=C/c1ccccc1Br	3
COc1c(O[C@@H]2O[C@H](CO[C@H]3OC[C@](O)(CO)[C@H]3O)[C@@H](O)[C@H](O)[C@H]2O)cc2occ(-c3ccc(O)cc3)c(=O)c2c1O	5
O=c1c(OC2OCC(O)C(O)C2O)c(-c2ccc(O)c(O)c2)oc2cc(O)cc(O)c12 (stereo not given)	60*
C[C@@H]1O[C@@H](Oc2ccc(C3Oc4cc(O)cc(O)c4C(=O)C3O)cc2O)[C@H](O)[C@H](O)[C@H]1O (stereo not given in full)	33
SMILES	NSD2 inh
COc1c(O)c2c(=O)cc3c4c5c(cc(=O)c6c(O)c(OC)c(CC(C)O)c(c(c1CC(C)O)c24)c65)OCO3 (stereo not given)	9
Cc1cc(-c2ccc(N=Nc3cc(S(=O)(=O)O)c4ccccc4c3N)c(C)c2)ccc1N=Nc1cc(S(=O)(=O)O)c2ccccc2c1N	92*
COc1ccc(/C=N/NC(=O)c2ccccn2)c(O)c1	-7
CC(CC(N)=O)OC(=O)c1cc(Cl)cc(O)c1O (stereo not given)	9
O=C1CC(c2ccc(O)cc2)Oc2cc(O[C@@H]3O[C@H](CO)[C@@H](O)[C@H](O)[C@H]3O)cc(O)c21 (stereo not given in full)	-2
O=C(NO)c1cccc(C(=O)N/N=C/c2ccc(F)c(Oc3ccccc3)c2)c1	-15
O=C(NO)c1ccc(C(=O)N/N=C/c2cccs2)cc1	0
O=C(O)c1c(O)cc(OC2OC(CO)C(O)C(O)C2O)cc1/C=C/c1ccccc1 (stereo not given)	76*
O=C(N/N=C/c1c(O)ccc2ccccc12)c1ccccn1	-40
COc1ccc(Br)cc1/C=N/NC(=O)CCCCCC(=O)Nc1ccccc1O	-2
CCO[C@@H]1OC(C(=O)N2CCOCC2)=C[C@H](c2ccc3c(c2)OCO3)[C@H]1CCCO	2
CC(=O)c1c(O)cc(O[C@@H]2O[C@H](CO)[C@@H](O)[C@H](O)[C@H]2O)cc1O	35

From PubChem BioAssay
